Data: paper PMC13494018
A number with no mark means an inactive call. The rule behind the calls is not given here.

Target: CD276, Q5ZPR3
Sequence (Q5ZPR3 whole entry): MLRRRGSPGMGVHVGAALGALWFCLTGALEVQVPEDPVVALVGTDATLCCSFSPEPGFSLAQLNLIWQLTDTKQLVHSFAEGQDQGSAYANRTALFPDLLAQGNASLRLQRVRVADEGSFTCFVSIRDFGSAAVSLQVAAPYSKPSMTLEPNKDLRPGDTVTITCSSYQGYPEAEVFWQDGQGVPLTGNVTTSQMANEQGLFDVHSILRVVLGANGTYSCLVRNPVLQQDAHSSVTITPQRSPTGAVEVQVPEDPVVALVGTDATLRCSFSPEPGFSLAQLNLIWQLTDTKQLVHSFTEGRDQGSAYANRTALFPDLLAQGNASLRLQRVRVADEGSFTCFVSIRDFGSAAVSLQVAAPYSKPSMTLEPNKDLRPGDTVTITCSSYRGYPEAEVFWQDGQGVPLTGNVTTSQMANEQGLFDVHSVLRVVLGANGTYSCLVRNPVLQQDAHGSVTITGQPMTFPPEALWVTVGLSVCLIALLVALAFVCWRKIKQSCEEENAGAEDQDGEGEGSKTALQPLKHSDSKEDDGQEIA

B1: design_616_e8336982-fa4d-4d7c-b06f-9007953e1994_787_dldesign_0_cycle1_af2pred (protein)
chain: VAAAISAATSTAVELLRAAAGATPEQRAEAHALAAEVNRAAVAAAADPSALPATRAELERARARLEAVRAALA
binding in a display sort: not found

B2: design_616_e8336982-fa4d-4d7c-b06f-9007953e1994_767_dldesign_0_cycle1_af2pred (protein)
chain: AAAREAAVEAAKKQLEELKKKAEELLAYLKANPAASPEEKQKVLEESTKIISQASELAEAYPEVAEQAREAMSAAAKAAILAQKLL
binding in a display sort: not found

B3: design_616_e8336982-fa4d-4d7c-b06f-9007953e1994_328_dldesign_0_cycle1_af2pred (protein)
chain: NANLQAAKVALASAEATLKHADAGVAAGTISPESAKKLYELAATLAKDAAEYAKKAGDAELAKKAEELAKEAKAKAEEMAAKAAA
binding in a display sort: not found

B4: design_616_e8336982-fa4d-4d7c-b06f-9007953e1994_1040_dldesign_0_cycle1_af2pred (protein)
chain: MEEVLREVERQAESVEKLAQAVIDLAQNDPEAQAKAKELAEKAREARERALEEPETAEEQLKRLQELFEEARRLAAETSRRAIAAA
binding in a display sort: not found

B5: design_616_e8336982-fa4d-4d7c-b06f-9007953e1994_361_dldesign_0_cycle1_af2pred (protein)
chain: AAAQAKALAAQAKAAIESGSLSPGEVARLAVKAGAYAMAAANADPSIAAEMQALAQDLFAKVDEYIAKVAA
binding in a display sort: not found

B6: design_616_e8336982-fa4d-4d7c-b06f-9007953e1994_692_dldesign_0_cycle1_af2pred (protein)
chain: MSEAERLAARGLALARHAALLVGLAVGPEEARRLYAAVAAAAADPAALIEVTTEVLELAKEKAALVPQALTTAREALELLTRARELA
binding in a display sort: not found

B7: design_616_e8336982-fa4d-4d7c-b06f-9007953e1994_576_dldesign_0_cycle1_af2pred (protein)
chain: SPALELTKRVAEAMAAQARRAAEEDPALGRAQFENALQIAKQFNPEQGALFRAILEATRAEVEAALAAAA
binding in a display sort: not found

B8: design_616_e8336982-fa4d-4d7c-b06f-9007953e1994_528_dldesign_0_cycle1_af2pred (protein)
chain: SLLEAALAELRARFEAAKTATPAEAAALVRAAQGTLLTAAAQAGAPLEAMAAVSRVLGAAAETAATAPPEERAAALDAALAEVAALLA
binding in a display sort: not found

B9: design_616_e8336982-fa4d-4d7c-b06f-9007953e1994_1084_dldesign_0_cycle1_af2pred (protein)
chain: MTVDERLWETTEKLVELIEQVAASAPAFPKEGAIRTIKGLAANAKLAAEAALKAGASPEVTKAAAEKVEKAAKAALAKVE
binding in a display sort: not found

B10: design_616_e8336982-fa4d-4d7c-b06f-9007953e1994_756_dldesign_0_cycle1_af2pred (protein)
chain: SQAALDAAYNSAKAFAESAKRAAEKGDVQAAEAAYKSAKLAAESAKVIGAAAGEEAKKVAEKAEKIAEEAKKLVEKLKKEA
binding in a display sort: not found

B11: design_616_e8336982-fa4d-4d7c-b06f-9007953e1994_719_dldesign_0_cycle1_af2pred (protein)
chain: PTPVEVAEAAAQATIKTAKRQVEEAKRLLKEGKAEEALRLAESAIQNAEIAKDLAENNPEKKEELKKQAEEVKKEAEEVKEEAEKKL
binding in a display sort: not found

B12: design_616_e8336982-fa4d-4d7c-b06f-9007953e1994_502_dldesign_0_cycle1_af2pred (protein)
chain: MTPEQLAAMERSVARIAEAGARAPTEEEFESAMTAALALAESFGRKAGAPELATARAREIVAKYRARRLA
binding in a display sort: not found

B13: design_616_e8336982-fa4d-4d7c-b06f-9007953e1994_606_dldesign_0_cycle1_af2pred (protein)
chain: SPLAQAQADLLRRTLAALRRSVERAEELAREDPEAGAARLRALAQSAEVVLEAARGLAAQDPALGAETVAAAREVLERAREAEERAR
binding in a display sort: binds (active)

B14: design_616_e8336982-fa4d-4d7c-b06f-9007953e1994_392_dldesign_0_cycle1_af2pred (protein)
chain: AEAYQKALATAEKLLAQGQAGLADPSNAEALEKGAQGYFLLAALYPEKREEYVAKGEALYKKAEEARAAQAA
binding in a display sort: not found

B15: design_616_e8336982-fa4d-4d7c-b06f-9007953e1994_396_dldesign_0_cycle1_af2pred (protein)
chain: GMAELLAELREAEARTTALELMFQAGKNIHPGVAAQGLEAARRLRELAERVADAISPEERARYLAAAERTEELAA
binding in a display sort: not found

B16: design_616_e8336982-fa4d-4d7c-b06f-9007953e1994_1055_dldesign_0_cycle1_af2pred (protein)
chain: GAAEEARKKAEEALKKIEELKEKAKADPANAGAYALEAVKTAAEASRALREADPALEEEIDRLRQAAAEAIRAALATQTA
binding in a display sort: not found

B17: design_616_e8336982-fa4d-4d7c-b06f-9007953e1994_824_dldesign_0_cycle1_af2pred (protein)
chain: DDLERGRELAEEVARVIREGTPEEAKRAIEEAAERLAELSAGAALLAGSLMVREAAKVPGGEELTAHIRAELLRVLRAKIAAA
binding in a display sort: not found

B18: design_616_e8336982-fa4d-4d7c-b06f-9007953e1994_632_dldesign_0_cycle1_af2pred (protein)
chain: AAADTEKFKKATEHALKAVELAKEGKLEEAEKEAKKAEEEAKKIKDPVTKAGALALAKAARQVIESKAKE
binding in a display sort: not found

B19: design_616_e8336982-fa4d-4d7c-b06f-9007953e1994_543_dldesign_0_cycle1_af2pred (protein)
chain: MEEAIAELNKAFAALNAAARTTDAATAQENAKKAIEYAKAAAKAAGEAMAPAAKGIIEQAKEVAAAKAALAA
binding in a display sort: not found
